Sampled rows, rich in hits. Any-hit rate of the full collection: about 2.9%.
FadD28 FP inh: blocks FadD28 binding to the bisubstrate probe; fluorescence polarization; inhibition, % at 12.5 µM; 0.22% of 360,000 active; in the data active = inhibition above about 8.5%, passing the limit was not always enough
Mtb BioA inh: inhibitors of Mycobacterium tuberculosis BioA enzyme; inhibition, % at 9.99 µM; purified M. tuberculosis BioA enzyme, plate reader; 0.096% of 360,000 active; AID 602481; in the data active = inhibition above about 40%
FBA Mtb inh: inhibitors of M. tuberculosis fructose-bisphosphate aldolase. P9WQA3. purified M. tuberculosis FBA, fluorescence read-out. inhibition, % at 1 µM. 2.3% of 360,000 active. AID 588726;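 note: 0% = vehicle and 100% = reference inhibitor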
Target sequence (P9WQA3 whole entry, looked up): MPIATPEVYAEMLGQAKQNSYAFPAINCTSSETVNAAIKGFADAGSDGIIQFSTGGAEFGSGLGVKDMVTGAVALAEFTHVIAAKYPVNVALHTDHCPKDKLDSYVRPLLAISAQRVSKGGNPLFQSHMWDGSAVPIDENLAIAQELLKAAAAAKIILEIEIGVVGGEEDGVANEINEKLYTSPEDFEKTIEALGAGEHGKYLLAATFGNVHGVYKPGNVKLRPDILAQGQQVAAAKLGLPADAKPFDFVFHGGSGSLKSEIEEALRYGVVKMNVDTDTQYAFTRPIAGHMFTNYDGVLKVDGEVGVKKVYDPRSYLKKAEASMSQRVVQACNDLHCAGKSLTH
GDH-TPI counter-1: counter-screen for M. tuberculosis FBA inhibitors: GDH-TPI coupled enzymes | GDH-TPI coupled enzyme counterscreen, NADH absorbance | inhibition, % at 4.8 µM | 1.2% of 360,000 active | AID 588335; in the data active = inhibition above about 30%;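 note: 0% = DMSO wells and 100% = wells lacking the enzyme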
Mtb hypoxia inh: inhibitors of hypoxia-regulated fluorescent reporter in Mycobacterium tuberculosis | M. tuberculosis hypoxia-regulated fluorescent reporter, fluorescence | fluorescence inhibition, % (test concentration not listed) | 0.1% of 300,000 active; in the data active = fluorescence inhibition mostly above about 23%, no sharp cut-off; inactive = mostly below about 17%
Mtb FBA inh conf: Mtb FBA inhibition, confirmed; inhibition, % at 1 µM; purified M. tuberculosis FBA, fluorescence read-out; 78% of 5,600 active; shares compounds with FBA Mtb inh;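 note: 0% = vehicle wells and 100% = reference inhibitor wells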
GDH-TPI counter-2: GDH-TPI inhibition counter-screen for FBA inhibitors; shares compounds with FBA Mtb inh; GDH-TPI coupled enzyme counterscreen, fluorescence; inhibition, % at 1 µM; 81% of 5,600 active; AID 652141; in the data active = inhibition above about 10%
* = called active by the depositor; . = no result shown; + = active, no number. Cut-off read from the data, not from the text of the source, unless noted: active = inhibition above about 27%; inactive = the rest.

SMILES | FadD28 FP inh | Mtb BioA inh | FBA Mtb inh | GDH-TPI counter-1 | Mtb hypoxia inh | Mtb FBA inh conf | GDH-TPI counter-2
COc1ccc2oc(=O)c(C(=O)Nc3ccccc3O)cc2c1 | -4 | . | -8 | 0 | 7 | . | .
O=S(=O)(N=C(Nc1ccc(F)cc1F)c1ccccc1)c1ccc(Br)cc1 | . | . | . | . | 0 | . | .
COc1ccc(OCCSCc2nnc(NC(=O)Nc3ccc(Cl)cc3)s2)cc1 | -3 | . | 29* | -1 | 14 | 10 | -5
CN1C2=NCCN2C(=O)c2ccccc21 | 0 | 0 | 2 | 12 | 6 | . | .
CCOC(=O)N1CCC2(CC1)NC(=O)c1ccccc1N2 | -2 | . | 85* | 9 | . | 37* | 25*
C[C@H]1CN([C@@H](C)CO)C(=O)CCCn2nncc2CO[C@@H]1CN(C)C(=O)CCCN(C)C | . | 0 | . | . | . | . | .
O=C(Cc1cccs1)N1CCN(c2ccccn2)CC1 | 1 | . | 29* | -2 | 0 | 54* | 43*
Cc1cc(N2CCOCC2)nc2cc(O)ccc12 | 1 | -1 | 32* | 14 | 1 | 87* | 70*
Cc1ccccc1C(=O)N1CCN(c2ccc(N3CCOCC3)nn2)CC1 | -2 | 11 | 37* | 7 | 1 | 56* | 43*
CN(C)c1ccc(CNC(=O)C2(C)Cc3c(-c4ccc(N(C)C)cc4)ccnc3O2)cc1 (stereo not given) | 0 | -1 | 46* | 30 | . | 58* | 50*
Cn1cc(C(=O)NN=Cc2ccc(Br)c([N+](=O)[O-])c2)c2ccccc21 | . | . | . | . | 2 | . | .
CC(C)(C)c1ccc(C(=O)Nc2nnc(C3=COCCO3)o2)cc1 | 3 | 0 | 0 | 4 | -2 | . | .
CCCC(=O)Nc1ccc2oc(-c3cccnc3)nc2c1 | -2 | 24 | 74* | 3 | -7 | 169* | 138*
COc1ccc(/C=C(/NC(=O)c2ccccc2)C(=O)NN=Cc2sccc2C)cc1 | . | . | . | . | 3 | . | .
CCC(C)(C)n1nnnc1C(C(C)C)N(Cc1ccco1)Cc1cc2cc3c(cc2[nH]c1=O)OCO3 (stereo not given) | 0 | -2 | 29* | 9 | -1 | 52* | 44*
CN(C(=O)C1CCOC1)c1nnc(-c2ccncc2)s1 (stereo not given) | -1 | -1 | 16 | 16 | 8 | . | .
CCOC(=O)N1CCN(C(=O)c2cc3c(=O)[nH]c4ccccc4c3s2)CC1 | -1 | 0 | 10 | 13 | 2 | . | .
CCc1nnc(NC(=O)Cc2ccc(OC)cc2)s1 | 0 | -1 | 2 | 2 | 1 | . | .
CC(=O)OC[C@H]1O[C@@H](Sc2cccc3cccnc23)[C@H](OC(C)=O)[C@@H](OC(C)=O)[C@@H]1OC(C)=O | -2 | . | 28* | 10 | 7 | 57* | 60*
O=C1NCC(c2ccccc2)N(CCc2cccc(F)c2)C1=O (stereo not given) | . | . | . | . | 8 | . | .
O=C(CCN1C(=O)S/C(=C\c2ccc(Cl)cc2)C1=O)Nc1ccc(C(=O)O)cc1 | -5 | -1 | -2 | -1 | 0 | . | .
CC=Cc1ccc2n(c1=O)C[C@@H]1[C@@H](CO)[C@H](C(=O)NCCc3ccccc3)N(CCC)[C@H]21 (mixture of isomers) | . | -3 | . | . | . | . | .
O=C(O)[C@@H]1[C@@H](CO)[C@@H]2Cn3c(cccc3=O)[C@@H]2N1C(=O)NC1CCCC1 | . | -2 | . | . | . | . | .
Cc1nc2ccccc2c2nc(N)nn12 | -3 | 0 | 6 | 5 | 14 | . | .
O=C(NCc1ccco1)C1CCN(c2ccc(N3CCOCC3)nn2)CC1 | 1 | 2 | 27* | 0 | 8 | -3 | -3
SMILES | FadD28 FP inh | Mtb BioA inh | FBA Mtb inh | GDH-TPI counter-1 | Mtb hypoxia inh | Mtb FBA inh conf | GDH-TPI counter-2
Cc1cc(OCC(=O)N2CCOCC2)cc2oc(=O)c3ccccc3c12 | -1 | 0 | 54* | 13 | . | 70* | 45*
Cc1cc(C(=O)NN=Cc2ccc(-c3cccc([N+](=O)[O-])c3)o2)n[nH]1 | . | . | . | . | 2 | . | .
COc1cccc2c1cc1c(=O)n(CC(=O)NCCCN3CCN(C)CC3)nc(C)n12 | 1 | 0 | 102* | 14 | 1 | 93* | 88*
C[C@@H](C(=O)NCCc1ccccc1F)N1C(=O)N2CCc3c([nH]c4ccccc34)[C@@]2(C)C1=O | -1 | 0 | 32* | -4 | . | + | 188*
N[C@@H]1CC[C@H](CCn2cc(-c3ccccn3)nn2)O[C@H]1CO | . | -2 | . | . | . | . | .
Cn1c(=O)c2cc(NC(=S)NCc3ccccc3F)ccc2n1Cc1ccccc1 | 0 | 6 | 18 | 10 | . | . | .
O=C(Nc1cccc2ccccc12)N1CCOCC1 | -2 | -2 | 45* | -2 | 6 | 122* | 88*
COC(=O)Cc1c(C)c2ccc(OC(=O)c3ccccc3)cc2oc1=O | 0 | -2 | 79* | 8 | 2 | 99* | 90*
C[C@H](CO)N1C[C@H](C)[C@H](CN(C)S(C)(=O)=O)Oc2c(NC(=O)C3CCOCC3)cccc2C1=O | . | -1 | . | . | . | . | .
COc1ccc(CNC(=O)C[C@H]2C[C@H](C(=O)N3CCCCC3)[C@@]3(C)c4[nH]c5cc(-c6ccco6)ccc5c4CCN3C2=O)cc1OC | -1 | -2 | 28* | 10 | -10 | 79* | 56*
NC(=O)C1=CC(c2ccccc2)CC(OCCCCO)O1 (stereo not given) | . | . | . | . | 7 | . | .
Cc1ccc(C(=O)/C=C/Nc2cccc([N+](=O)[O-])c2)o1 | -1 | -2 | -4 | 19 | -3 | . | .
Nn1c(SCc2ccccc2F)nnc1-c1ccccn1 | -1 | 0 | 42* | 9 | 6 | 81* | 71*
CC(C)(C)N1CC23CCC(CC2C1=O)O3 (stereo not given) | . | . | . | . | 7 | . | .
COC(=O)[C@H]1[C@H](CO)[C@H]2Cn3c(ccc(-c4cccnc4)c3=O)[C@H]2N1Cc1ccccc1F | . | 12 | . | . | . | . | .
CCN1CCc2c(sc3c2c(NCc2ccco2)nc2nnnn23)C1 | -3 | 5 | 64* | 8 | 2 | 9 | -2
CCCn1nc2cc(C(=O)NC3CCc4ccccc43)ccc2c1OCC (stereo not given) | -2 | -1 | 40* | 0 | 18 | 71* | 64*
COc1ccccc1C(=O)NCCNc1nc2cc(C)cc(C)c2cc1C#N | -2 | 3 | 5 | 10 | 0 | . | .
COc1ccc2[nH]c(C(=O)N(Cc3ccccn3)Cc3ccccn3)cc2c1 | -3 | . | 34* | 9 | 3 | 132* | 113*
CCCOc1ccccc1-c1nc2c([nH]1)c(=O)[nH]c(=O)n2C | -2 | -3 | 59* | 28 | . | 66* | 44*
O=C(CSc1ccc(Cl)cc1)Nc1cccc(-c2nc3ccccc3[nH]2)c1 | 0 | . | 35* | 17 | 13 | + | +
COc1cccc(S(=O)(=O)N(C)C[C@H]2Oc3cc(C#CCN(C)C)ccc3S(=O)(=O)N([C@@H](C)CO)C[C@@H]2C)c1 | . | -2 | . | . | . | . | .
S=c1[nH]c(-c2ccccc2)cn1N=Cc1cccnc1 | . | . | . | . | 4 | . | .
COc1ccc2c(c1OC)c(=O)n1c3ccc(OC(C)C(=O)NCCN4CCOCC4)cc3c3ccnc2c31 (stereo not given) | -6 | 7 | 91* | 6 | . | 84* | 68*
O=C(NC(=S)Nc1ccccc1O)c1ccc(-c2ccc(Cl)cc2)o1 | -2 | -1 | 7 | 15 | . | . | .
O=C(C[C@H]1CC[C@@H](NC(=O)c2ccncc2)[C@H](CO)O1)Nc1ccccc1 | . | -1 | . | . | . | . | .
